# About 83,000 compounds went through this panel and 20% of them were active in at least one assay; those are over-represented in the sample as a whole.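 A percent growth of 40 corresponds to 60% growth inhibition; 0 means no net growth; -100 means all cells died. Active threshold: below 10.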 Values without a mark were called inactive. Calls of active or inactive are those of the source.
# Assays:
# Assay in all cases: NCI-60 one-dose screen, 48 h (100 = growth as untreated, 0 = no growth, -100 = all killed)
# DU-145 prostate = conditions: 10 µM
# K-562 leukemia = conditions: 10 µM
# MALME-3M melanoma = conditions: 10 µM
# MDA-MB-231 breast = conditions: 10 µM
# RXF 393 renal = conditions: 10 µM
# SF-268 CNS = conditions: 10 µM
# SF-295 CNS = conditions: 10 µM
# SF-539 CNS = conditions: 10 µM
# UACC-257 melanoma = conditions: 10 µM
# M14 melanoma = conditions: 10 µM
# HCT-15 colon = conditions: 10 µM
# HT29 colon = conditions: 10 µM
# SNB-75 CNS = conditions: 10 µM
# SNB-19 CNS = conditions: 10 µM
# PC-3 prostate = conditions: 10 µM
# SK-MEL-5 melanoma = conditions: 10 µM
# UACC-62 melanoma = conditions: 10 µM unless noted
# LOX IMVI melanoma = conditions: 10 µM
# SK-MEL-28 melanoma = conditions: 10 µM
# U251 CNS = conditions: 10 µM
SMILES,growth (DU-145 prostate) [%],growth (K-562 leukemia) [%],growth (MALME-3M melanoma) [%],growth (MDA-MB-231 breast) [%],growth (RXF 393 renal) [%],growth (SF-268 CNS) [%],growth (SF-295 CNS) [%],growth (SF-539 CNS) [%],growth (UACC-257 melanoma) [%],growth (M14 melanoma) [%],growth (HCT-15 colon) [%],growth (HT29 colon),growth (SNB-75 CNS),growth (SNB-19 CNS) [%],growth (PC-3 prostate) [%],growth (SK-MEL-5 melanoma) [%],growth (UACC-62 melanoma) [%],growth (LOX IMVI melanoma),growth (SK-MEL-28 melanoma) [%],growth (U251 CNS) [%]
COc1cc(/C=C(\C#N)C(=O)c2ccccc2)ccc1OCc1ccccc1,102,120,86.1,94.6,100,93.2,103,99.9,106,97.5,98.9,105%,91.7%,100,95.2,102,97.2,90.9%,112,
O=C1N(C[P+](c2ccccc2)(c2ccccc2)c2ccccc2)CCCN1C[P+](c1ccccc1)(c1ccccc1)c1ccccc1,117,93.9,103,90.8,113,115,96.4,106,101,98.2,110,102%,88.4%,98.3,92.5,,94.7,108%,102,95.2
O=c1cc(-c2ccccc2)nc2cc(-c3ccco3)[nH]n12,115,42.8,84.2,98.8,100,93.8,110,81.8,43.8,77.8,67.8,102%,79.4%,95.8,78.7,83.1,67.8,,88.6,90.5
NC(C(=O)O)c1ccc([N+](=O)[O-])cc1 (centres undefined),109,113,121,90.2,118,105,104,89.3,111,99,95.7,149%,78.9%,99.6,,105,97.3,101%,101,115
c1ccc2c(N3CCCCC3)ncnc2c1,112,94.3,142,96.5,105,102,109,85.3,90.2,100,99.6,76.2%,140%,99.4,87.3,91.8,91.3,92.8%,115,
CCc1ccc(/C(C#N)=C/C=C/c2ccccc2)cc1,24.9,14.9,51.2,63.2,11.9,65.1,21.3,18.6,31.5,23.1,38.7,-5.6% (active),0.0202% (active),59.5,19,,29.6,44%,51.8,21.3
CC1(C)/C(=C\CO)C2CCC1C2 (centres undefined),120,105,103,112,113,111,120,109,132,103,105,109%,93.2%,106,,102,97.3,107%,115,105
NC(=O)NC(=O)c1ccc(Cl)cc1,116,101,92,48.2,131,113,112,104,107,96.1,105,94.3%,93.6%,111,96.5,,96.1,103%,119,106
COc1cc2c3c(n(C)c(=O)c2cc1OC)-c1cc2c(cc1C3=O)OCO2,56.5,40.8,81.6,97.1,75.7,59.3,29.4,63.7,78.2,63,81,47.4%,10.5%,54.6,46.8,63.6,40.1,39.9%,,
NC(=S)N/N=C/c1ccc(N)cc1,108,98.7,104,97,107,97.1,102,103,82.9,98.4,102,107%,96.1%,104,82.2,,95.8,91.5%,112,96.6
O=C(NCO)c1ccccc1,99.8,94.5,91.3,117,119,103,110,108,111,106,101,109%,89.8%,107,,,93.8,105%,105,105
Cc1ccc(C(=O)NC2c3ccccc3Oc3ccccc32)cc1,88.2,14.3,53.2,58.4,74.9,64.1,24.8,61.3,57.7,36,39.6,23.4%,34.9%,49,53.4,62.7,,45%,61.4,56.5
CC1=CC(C)(C)NC(=S)N1c1ccc(S(=O)(=O)O)c2cccc(S(=O)(=O)O)c12,111,116,115,98.3,107,104,113,105,112,107,105,133%,90.5%,109,92.5,,97.5,107%,112,113
O=[N+]([O-])c1ccccc1N=Nc1ccc(O)cc1O,117,120,109,119,121,118,107,113,103,110,112,112%,91.5%,111,,106,124,,121,115
Oc1ccc2c(c1)OCC1(O)Cc3cc(O)c(O)cc3C21 (centres undefined),99.1,20.7,88.8,93.2,89.1,96.8,97.1,91.7,96.6,90.6,80.6,92.4%,22.8%,117,69.5,95.5,91.5,98.2%,,
NCC(=O)CCC(=O)O,121,109,101,107,98.3,101,106,110,105,113,106,104%,104%,113,100,,114,99.6%,103,96.7
COC(=O)c1ccc(NC(=O)CCl)cc1,103,70.9,79.9,64.9,95.7,89.5,69.3,96.7,60.4,90.4,61.7,76.3%,83%,92.7,78.2,80.6,72.2,-19.8% (active),101,

# Source: PubChem BioAssay (NCI)
